# Compound activity as filed in PubChem.
# In the library only some 1.5% were active in any assay of this set; here they are far more common.
# Coupling enz = inhibits coupling enzyme system, counter-screen for aldolase hits | coupling enzyme system counterscreen, AmpLite Red fluorescence | activity change, negative = inhibition, % at 58.2 µM, hits read low | actives 0.67% (n = 290,000) | AID 2472; in the data active = activity change below about -30%; note: % is set by controls: 0 for no effect and ±100 for the full control effect
#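 Fluorescence at 525 nm excitation and 598 nm emission measured inhibition of the coupled detection system without aldolase. Compounds (at 57.5 uM final) were preincubated 10 min at room temperature with coupling enzyme reagent before a 20 min substrate/AmpLite Red step.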
# TrxR1 inh-1 = blocks rat thioredoxin reductase 1 | O89049 | recombinant rTrxR1, NADPH fluorescence consumption, selenite substrate | Potency, µM (series often up to 114 µM), without a hit: at the top dose activity change, negative = inhibition, hits mostly inhibitors | actives 1% (n = 390,000) | AID 588453; note: potency is the fitted concentration of half-maximal effect; % is set by controls: 0 for no effect and ±100 for the full control effect; nearly all actives have a fitted effect of over 65% in size
#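 Rat TrxR1 (90 nM in the dispensed reagent) was pre-reduced with 400 uM NADPH for 5 min at room temperature, then incubated with compound for 15 min. After 400 uM selenite was added, NADPH fluorescence (Ex 340/Em 450 nm) was followed for 8 min.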
# USP1-UAF1 inh = inhibitors of human USP1/UAF1 deubiquitinase; AID 743255; recombinant USP1/UAF1, Ub-Rhodamine cleavage fluorescence; actives 0.23% (n = 390,000); Potency, µM (highest dose often 57.1 µM), for inactives: at the highest dose activity change, negative = inhibition, actives largely listed as inhibitors; note: potency is the fitted concentration of half-maximal effect; % is set by controls: 0 for no effect and ±100 for the full control effect; nearly all actives have a fitted effect of over 60% in size
#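 Step one: compound is pinned into 1nM USP1/UAF1 in HEPES pH 7.8 buffer with TCEP. Step two: 15 min room-temperature incubation. Step three: Ub-Rho (150nM final) starts cleavage, tracked by fluorescence over six one-minute reads.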
# TrxR1 substrate = substrates of rat thioredoxin reductase 1 | O89049 | purified TrxR1 substrate turnover, NADPH consumption readout | Potency, µM (top dose mostly 114 µM), without a hit: at the top dose activity change, negative = substrate turnover | actives 0.01% (n = 390,000); note: potency is the fitted concentration of half-maximal effect; % is set by controls: 0 for no effect and ±100 for the full control effect; nearly all actives have a fitted effect of over 50% in size
#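 Rat TrxR1, dispensed at 90 nM, was prereduced with 400 uM NADPH (final) for 5 min at ~22 deg C, then incubated with compound 15 min before 400 uM selenite. A first-read NADPH fluorescence drop versus no-compound background flagged substrates.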
# GALK inhibitor = inhibitors of human galactokinase; Purified GALK, Kinase-Glo residual ATP luminescence; Potency, µM (series often up to 57.5 µM), without a hit: at the top dose activity change, negative = inhibition, usual class: inhibitors; actives 0.007% (n = 270,000); P51570; note: potency is the fitted concentration of half-maximal effect; % is set by controls: 0 for no effect and ±100 for the full control effect
#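 Compounds were pin-transferred into ATP buffer (35 uM final), then GALK plus galactose (5 nM, 100 uM final) was added. After 1 h at room temperature, Kinase-Glo Plus was added and luminescence read after 10 min.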
# CASP1 redox cat = counter-screen for redox active human caspase-1 inhibitors with catalase | shares compounds with Coupling enz | caspase-1 Ac-WEHD-AFC fluorescence rate, catalase buffer | Potency, µM (titrated, usually from 57.5 µM), without a hit: at the highest dose activity change, negative = inhibition, most hits filed as inhibitors | 30 tested, under 10 active | AID 888; active = well fitted inhibition curve with a large enough effect in the main read-out, with a control signal flat; inconclusive = small, poorly fitted or top-dose-only effect, or a change in a side signal; inactive = no such curve, though single readings can be large or run the other way
# CASP1 inh CRC = confirmation of allosteric or competitive inhibitors of human caspase-1; actives 20% (n = 60); Potency, µM (doses to about 57.5 µM), without a hit: top-dose activity change, negative = inhibition, usual class: inhibitors; purified caspase-1, fluorogenic substrate cleavage; shares compounds with Coupling enz; AID 896; active = well fitted inhibition curve with a large enough effect in the main read-out, with a control signal flat; inconclusive = small, poorly fitted or top-dose-only effect, or a change in a side signal; inactive = no such curve, though single readings can be large or run the other way
# Casp7 confirm = confirmation of allosteric or competitive inhibitors of human caspase-7. shares compounds with Coupling enz. recombinant caspase-7, fluorogenic substrate cleavage. Potency, µM (doses to about 57.5 µM), inactives show at the highest dose activity change, negative = inhibition, most hits filed as inhibitors. 60 tested, under 10 active; active = well fitted inhibition curve with a large enough effect in the main read-out, with a control signal flat, not every such curve was filed as active; inconclusive = small, poorly fitted or top-dose-only effect, or a change in a side signal; inactive = no such curve, though single readings can be large or run the other way
# CASP7 redox cys = counter-screen for redox active caspase-7 inhibitors: cysteine buffer; 60 tested, under 10 active; shares compounds with Coupling enz; Potency, µM (series often up to 57.5 µM), for the others: top-dose activity change, negative = inhibition, hits mostly inhibitors; AID 908; caspase-7 enzyme with cysteine, fluorogenic substrate, redox counterscreen; active = well fitted inhibition curve with a large enough effect in the main read-out, with a control signal flat; inconclusive = small, poorly fitted or top-dose-only effect, or a change in a side signal; inactive = no such curve, though single readings can be large or run the other way
# CASP7 redox cat = caspase-7 inhibition with catalase present; 30 tested, under 10 active; shares compounds with Coupling enz; Caspase-7 Ac-DEVD-AFC fluorescence rate, catalase buffer; Potency, µM (highest dose often 57.5 µM), for inactives: at the highest dose activity, negative = inhibition, usual class: inhibitors; AID 909; active = well fitted inhibition curve with a large enough effect in the main read-out, with a control signal flat; inconclusive = small, poorly fitted or top-dose-only effect, or a change in a side signal; inactive = no such curve, though single readings can be large or run the other way
# Casp1 cysteine = inhibits caspase-1 in cysteine buffer, redox counter-screen | shares compounds with Coupling enz | recombinant caspase-1, fluorogenic substrate, cysteine buffer | Potency, µM (doses to about 57.5 µM), for the others: at the top dose activity change, negative = inhibition, usual class: inhibitors | 60 tested, under 10 active | AID 929; active = well fitted inhibition curve with a large enough effect in the main read-out, with a control signal flat; inconclusive = small, poorly fitted or top-dose-only effect, or a change in a side signal; inactive = no such curve, though single readings can be large or run the other way
# GR inh = inhibits human glutathione reductase in TrxR1 counterassay; shares compounds with TrxR1 inh-1; 55 tested, under 10 active; activity change, negative = inhibition, % at 57.1 µM; purified GR, DTNB reduction absorbance 405 nm kinetic; AID 652020
# TrxR1 inh-2 = validation of rat thioredoxin reductase 1 inhibitors; shares compounds with TrxR1 inh-1; recombinant TrxR1, NADPH fluorescence consumption, selenite substrate; Potency, µM, usual class: inhibitors; actives 50% (n = 55); AID 652023
# TrxR1 insulin MOA = TrxR1 inhibition in insulin mechanism assay; shares compounds with TrxR1 inh-1; Potency, µM; TrxR1 Trx-coupled insulin reduction, NADPH absorbance 340 nm; actives 20% (n = 55); AID 652037;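 active = compounds with a measured potency under 100 micromolar; inconclusive = filed, but no rule given; inactive = potency at or above that, or unmeasurable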
# TrxR1 inh-3 = inhibitors of rat thioredoxin reductase 1, DTNB reduction. shares compounds with TrxR1 inh-1. purified TrxR1, DTNB reduction, A412. Potency, µM. actives 90% (n = 55). AID 652256;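 active = a half-inhibiting concentration could be measured and was below 100 µM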
# * = called active by the depositor; i = inactive; ? = inconclusive; · = no result given; [ ] = dose if it differs, or a comment. Unless noted, calls come from the whole dose curve; as a rule, active = well fitted curve in the direction sought with a large enough effect; inconclusive = small, poorly fitted or top-dose-only effect, or another doubt; inactive = no such curve, though single readings can be large; an effect the other way counts as inactive or inconclusive.
SMILES,Coupling enz,TrxR1 inh-1,USP1-UAF1 inh,TrxR1 substrate,GALK inhibitor,CASP1 redox cat,CASP1 inh CRC,Casp7 confirm,CASP7 redox cys,CASP7 redox cat,Casp1 cysteine,others
O=C1NCCCC2c3cc(O)c4ccccc4c3OC12N1CCCCC1 (stereo not given),-57*,·,·,·,2%,-25%,-67%,-31%,-14%,-3%,-19%,
COc1cc2c(cc1OC)CN(C(=O)CSc1nc3[nH]ncc3c(=O)n1-c1ccccc1)CC2,-3,8%,-3%,6%,-1%,1%,-6%,?,?,-25%,6%,
CC1(C)C(=O)NC2=C1C(=O)C(=O)c1ccccc12,-76*,·,·,·,·,·,4µM*,?,-18%,·,-2%,
Cc1ccc(NCC(=O)c2ccccc2)cc1Cl,-1,7%,-16%,-4%,-2%,·,·,·,·,·,·,
COc1cc(-c2nc(S(=O)(=O)c3ccc(C)cc3)c(N(C)C)o2)cc(OC)c1OC,3,-23%[57.1 µM],-8%,-5%[57.1 µM],-3%,·,·,·,·,·,·,
COc1cccc(Cn2cccc(NC(=O)NC3CCCCC3)c2=O)c1,-21,-11%,-22%,15%,0%,0%,-21%,-9%,-11%,5%,2%,
COc1ccc(C(=O)C[n+]2cccc3cc(Cl)ccc32)cc1,·,19%,·,-4%,·,·,·,·,·,·,·,
CC1Cc2ccccc2C[N+]1(C)CC(=O)c1cccc([N+](=O)[O-])c1 (stereo not given),·,-7%,·,-2%,·,·,·,·,·,·,·,
C=C(CO)C1Cc2c(ccc3c2OC2COc4cc(OC)c(OC)cc4C2C3=O)O1 (stereo not given),-2,·,·,·,·,·,·,·,·,·,·,
CC(=O)Nc1cc(OC(C)=O)c2nonc2c1OC(C)=O,-77*,131%[57.1 µM],4µM*,?,-18%,-25%,-63%,-32%,-13%,1%,?,
O=C(O)Cc1c[nH]c2ccccc12,·,-1%,16%,-2%,·,·,·,·,·,·,·,
N#CC1=C2SCN(Cc3ccccc3)CN2C(=O)CC1c1cccs1 (stereo not given),-40*,?,16µM*,-4%[57.1 µM],0%,-4%,-5%,-1%,1%,-7%,-2%,
COc1ccc(S(=O)(=O)Nc2ccc(O)c3ccccc23)cc1,-3,?,?,-11%,2%,-2%,-4%,-4%,0%,-9%,4%,
Cc1ccc2nc(-c3ccc(Br)o3)oc(=O)c2c1,-3,-2%,-20%,28%,-5%,·,·,·,·,·,·,
COc1cc(=O)[nH]c(SCc2c(F)c(F)c(F)c(F)c2F)n1,11,25%,-14%,11%,0%,·,-5%,-4%,-7%,·,5%,
COc1ccc(C2CC(=O)N3CN(c4ccccc4F)CSC3=C2C#N)cc1OC (stereo not given),-14,?,-11%,2%[57.1 µM],0%,2%,-13%,-8%,-10%,7%,-3%,
O=C1N/C(=C/c2ccc(N3CCOCC3)o2)C(=O)N1c1ccccc1,-8,7.1µM*,-11%,-3%,1%,·,·,·,·,·,·,GR inh=-13;TrxR1 inh-2=2.1*;TrxR1 insulin MOA=i;TrxR1 inh-3=2.1µM*
Cc1cc(C)cc(C(=O)N(C)[C@H](Cc2ccc(-c3ccccc3)cc2)C(=O)N[C@@H](Cc2c[nH]c3ccccc23)C(=O)O)c1,0,·,·,·,·,·,?,16µM*,16µM*,·,?,
O=C(NCCN1CCOCC1)C1(C(F)(F)F)CC(CCCO)CCCO1 (stereo not given),2,4%,·,4%,·,·,·,·,·,·,·,
Cc1noc(C)c1-c1ccc2ncnc(NCc3ccc(C(F)(F)F)cc3)c2c1,-2,·,·,·,·,·,·,·,·,·,·,
COc1ccccc1/C=C/C(=O)c1cc(Br)ccc1OC(=O)c1ccco1,·,-36%,-19%,-18%,·,·,·,·,·,·,·,
O=C(Nc1ccc2c(c1)OCO2)[C@@H]1[C@@H]2C(=O)N(C3CCCCC3)C(=O)[C@@H]2C2c3ccccc3C=CN21 (stereo not given in full),-35*,·,·,·,1%,-3%,-25%,-16%,-16%,6%,-3%,
COc1ccc(C)cc1Nc1n[n+](-c2ccccc2)c(-c2ccc(OC)c(OC)c2OC)s1,-2,-20%,-8%,-7%,·,·,·,·,·,·,·,
C[C@H](CO)N1C[C@H](C)[C@@H](CN(C)C(=O)Nc2ccccc2)Oc2c(NC(=O)c3ccncc3)cccc2C1=O,·,0%,-28%,8%,·,·,·,·,·,·,·,
